Assay results from ChEMBL document CHEMBL1857833, “Screening and optimization of specific chemical series against human African Trypanosomiasis (HAT)”.
The whole screen tested about 4,400 compounds, of which about 390 (8.9%) showed an effect of 50% or more. The sample holds strong results, similar compounds and a random draw of the others, so the mix is not that of the screen.

Each compound was assayed on Trypanosoma brucei (assay: DNDI: Inhibition of Human African Trypanosomiasis, SBRI 427, in vitro at 2 ug.mL-1).
Assay type: functional

Row | Compound | % inhibition [%]
1 | FC(F)(F)c1ccc(-c2nc(CNc3cc[nH]n3)co2)cc1 | 40
2 | COc1ccc(Oc2ncccc2/C(=N/O)NCC(C)(C)C)cc1 | 98
3 | CCOc1ccccc1CN/C(=N\O)c1ccc(C)nc1Oc1ccc(C)cc1C | 99
4 | O/N=C(/c1ccc(Oc2cccc3c2CCCC3)nc1)N1CCOCC1 | 15
5 | C[C@H]1C(NCc2coc(-c3ccccc3Br)n2)C[C@@H]2C[C@H]1C2(C)C (stereo partly specified) | 98
6 | COc1ccc(CNCc2coc(-c3ccc(F)cc3)n2)cc1OC | -5
7 | COc1ccc(Oc2nc(C)ccc2/C(=N/O)N2CCCC2C)cc1 (stereo unspecified) | -10
8 | CCCC(C)NCc1coc(-c2ccccc2Br)n1 (stereo unspecified) | -7
9 | CCCN/C(=N\O)c1cccnc1Oc1ccc(C)c2c1CCC2 | 42
10 | CC1(C)[C@H]2CC[C@@H](CNCc3coc(-c4cccc(F)c4)n3)[C@@H]1C2 | 42
11 | Cc1ccc2cccc(Oc3cc(/C(=N/O)NCc4cccs4)ccn3)c2n1 | 6
12 | Cc1ccccc1-c1nc(CN2CCN(C/C=C/c3ccccc3)CC2)co1 | -34
13 | CCOc1ccccc1CN/C(=N\O)c1cccnc1OC1CCC1 | 5
14 | O/N=C(\NCc1cccnc1)c1ccc(Oc2ccc3oc4ccccc4c3c2)nc1 | 84
15 | Cc1ccc(/C(=N/O)N2C(C)C=CC2C)c(Oc2ccc(F)c(Cl)c2)n1 (stereo unspecified) | 8
16 | Cc1ccc(/C(=N/O)N(C)Cc2cccnc2)c(OCc2ccccc2F)n1 | 0
17 | CCC(CC)N/C(=N\O)c1ccc(C)nc1Oc1cc(Cl)ccc1Cl | 100
18 | CCOc1ccccc1-c1nc(CN(C)Cc2cccc3ccccc23)co1 | 15
19 | CC1(C)[C@H]2CC[C@@H](CNCc3coc(-c4ccc(F)cc4)n3)[C@@H]1C2 | 99
20 | Cc1ccc(C(C)C)c(Oc2cc(/C(=N/O)Nc3ccc(C(C)C)cc3)ccn2)c1 | 21
21 | CCC(CC)N/C(=N\O)c1ccc(Oc2cc(C)cc(C(C)C)c2)nc1 | -7
22 | Cc1ccc(/C(=N/O)NC2CCc3ccccc32)c(Oc2ccc(F)c(Cl)c2)n1 (stereo unspecified) | -22
23 | O/N=C(\NC1CCc2ccccc21)c1ccc(Oc2c(F)c(F)cc(F)c2F)nc1 (stereo unspecified) | 19
24 | Cc1ccc(/C(=N/O)NCc2ccco2)c(Oc2ccc(Cl)cc2-c2ccno2)n1 | 13
25 | COc1ccc(CNCc2coc(-c3ccc(F)cc3)n2)cc1 | -33
26 | COC(=O)C1CCN(/C(=N\O)c2cccnc2OCC2CCCCC2)CC1 | 6

Row | Compound | % inhibition [%]
27 | O/N=C(\NCc1cccnc1)c1cccnc1OCc1ccccc1F | 4
28 | COc1cc(C)ccc1Oc1nc(C)ccc1/C(=N/O)N1C(C)C=CC1C (stereo unspecified) | -2
29 | COc1ccccc1CCNCc1coc(-c2ccccc2Br)n1 | 6
30 | COc1ccc(Oc2ncccc2/C(=N/O)Nc2ccccc2)cc1 | -9
31 | CSc1ccc(Oc2cc(/C(=N/O)NCc3ccncc3)ccn2)cc1 | 9
32 | Cc1cn(Cc2coc(-c3ccccc3Br)n2)c(C)n1 | 25
33 | O/N=C(\NCc1ccncc1)c1cccnc1Oc1ccc(F)cc1 | 2
34 | CC1(C)[C@H]2CC[C@@H](CNCc3coc(-c4ccccc4Cl)n3)[C@@H]1C2 | 35
35 | CN(Cc1coc(-c2ccc(Cl)cc2Cl)n1)Cc1ccco1 | 11
36 | CCCN/C(=N\O)c1ccc(C)nc1Oc1cccc(C(C)C)c1 | 4
37 | Cc1ccccc1CN/C(=N\O)c1cccnc1Oc1ccc(C(C)C)cc1 | 99
38 | COc1ccc(Oc2cc(/C(=N/O)NCc3ccccc3C)ccn2)cc1 | 21
39 | FC(F)(F)CNCc1coc(-c2ccc(Cl)cc2Cl)n1 | 23
40 | Cc1cc(C)cc(Oc2ccc(/C(=N/O)N3C(C)CCC3C)cn2)c1 (stereo unspecified) | 6
41 | COc1cc(C)ccc1Oc1nc(C)ccc1/C(=N/O)NCC(C)C | 100
42 | CCOc1ccc(-c2nc(CNCCCN(C)c3ccccc3)co2)cc1 | 42
43 | C#CCNCc1coc(-c2ccc(Cl)cc2Cl)n1 | 3
44 | O/N=C(\NCC1CCCO1)c1ccc(Oc2ccc(-n3ccnc3)cc2)nc1 (stereo unspecified) | 32
45 | COC[C@H]1CCCN1Cc1coc(-c2cccc(F)c2)n1 | 0
46 | Clc1ccc(-c2nc(CNCCN3CCCC3)co2)c(Cl)c1 | -4
47 | COc1ccc(CN/C(=N\O)c2ccc(C)nc2Oc2ccc(F)cc2)cc1 | 30
48 | CCCC(C)NCc1coc(-c2ccc(F)cc2)n1 (stereo unspecified) | -16
49 | CC(C)c1cccc(Oc2cc(/C(=N/O)NCc3ccncc3)ccn2)c1 | 10
50 | COc1cc(C)ccc1Oc1nc(C)ccc1/C(=N/O)n1nc(C)cc1C | -5
51 | CCc1ccc(Oc2ccc(/C(=N/O)NC(CC)CC)cn2)cc1 | 7
52 | Brc1ccccc1-c1nc(CNC[C@@H]2CCCO2)co1 | -9

Row | Compound | % inhibition [%]
53 | Cc1ccc(Oc2nc(C)ccc2/C(=N/O)NCc2ccccc2C)c(C)c1 | 43
54 | COc1ccccc1Oc1ncccc1/C(=N/O)N1CCOCC1 | 16
55 | Cc1ccc(/C(=N/O)N2C(C)CCCC2C)c(Oc2cccc(F)c2)n1 (stereo unspecified) | 15
56 | C#CCN(C)Cc1coc(-c2ccc(Br)cc2)n1 | 4
57 | CC(C)c1ccc(N/C(=N\O)c2cccnc2Oc2ccc(Cl)cc2)cc1 | 11
58 | CCC(C)(C)N/C(=N\O)c1cccnc1Oc1ccc2ccccc2c1 | 99
59 | CCOC(=O)C1CCCCN1Cc1coc(-c2ccccc2OCC)n1 (stereo unspecified) | 3
60 | Fc1ccccc1-c1nc(CNc2ccccc2)co1 | 13
61 | CCC(CC)N/C(=N\O)c1ccc(C)nc1Oc1ccc(C)cc1OC | 100
62 | Cc1nccn1/C(=N\O)c1ccnc(Oc2ccc(Cl)cc2)c1 | 5
63 | COc1ccc(OC)c(NCc2coc(-c3ccc(C)cc3)n2)c1 | 0
64 | CC1CCCCN1CCCNCc1coc(-c2ccc(F)cc2)n1 (stereo unspecified) | 72
65 | C[C@H]1C(NCc2coc(-c3cccs3)n2)C[C@@H]2C[C@H]1C2(C)C (stereo partly specified) | 87
66 | Fc1ccc(-c2nc(CN3CCN(c4ccc(F)cc4)CC3)co2)cc1 | 52
67 | Oc1ccc(-c2nc(CNC3CCCCCC3)co2)cc1 | 16
68 | c1ccc2c(-c3nc(CN4CCC(N5CCCC5)CC4)co3)cccc2c1 | 35
69 | COCCN/C(=N\O)c1cccnc1Oc1ccc(C)c2c1CCC2 | 80
70 | COc1ccc(Oc2cc(/C(=N/O)NCC3CCCO3)ccn2)cc1 (stereo unspecified) | 34
71 | Cc1cc(C)n(/C(=N\O)c2ccc(Oc3ccc(Cl)cc3)nc2)n1 | -5
72 | C1=C(CCNCc2coc(-c3cccs3)n2)CCCC1 | -10
73 | CCC(NCc1coc(-c2cccc3ccccc23)n1)c1ccccc1 (stereo unspecified) | 64
74 | CN(Cc1coc(-c2ccc(Br)cc2)n1)Cc1ccco1 | 29
75 | Cc1ccccc1-c1nc(CNCc2ccccc2C(F)(F)F)co1 | 7
76 | Cc1ccc(-c2nc(CN3CCC(N4CCCCC4)CC3)co2)cc1 | 3
77 | Cc1cc(C)cc(Oc2ccc(/C(=N/O)NCC3CCCO3)cn2)c1 (stereo unspecified) | -3
78 | COc1ccc(Oc2nc(C)ccc2/C(=N/O)NCC2CCCCC2)cc1 | 24

Row | Compound | % inhibition [%]
79 | CCCCCCC(C)NCc1coc(-c2ccccc2OCC)n1 (stereo unspecified) | 41
80 | Cc1ccccc1-c1nc(CN(C)Cc2ccco2)co1 | 2
81 | Cc1cc(Oc2ccc(/C(=N/O)N(C)Cc3cccnc3)cn2)cc(C(C)C)c1 | 12
82 | CC1CC(NCc2coc(-c3ccc(C(F)(F)F)cc3)n2)CC(C)(C)C1 (stereo unspecified) | 98
83 | COc1cccc(OC)c1CNCc1coc(-c2ccc(Br)cc2)n1 | 7
84 | CCCCCCC(C)NCc1coc(-c2ccccc2Br)n1 (stereo unspecified) | 28
85 | Cc1cc(C)cc(CN/C(=N\O)c2ccc(Oc3cc(Cl)ccc3Cl)nc2)c1 | -11
86 | CCOc1ccc(-c2nc(CN3CCC(N4CCCCC4)CC3)co2)cc1 | 9
87 | CCN(CC)CCN(CC)Cc1coc(-c2ccccc2C)n1 | 5
88 | CC1CCC(N/C(=N\O)c2cccnc2Oc2c(F)cccc2F)CC1 (stereo unspecified) | 99
89 | CCOc1ccccc1CN/C(=N\O)c1cccnc1Oc1ccc2oc3ccccc3c2c1 | 14
90 | N#CCCN(Cc1coc(-c2ccc(F)cc2)n1)c1ccccc1 | -10
91 | CC1CCCN1/C(=N\O)c1cccnc1OCc1ccccc1F (stereo unspecified) | -5
92 | CC(C)COc1ncccc1/C(=N/O)N1CCC(C)CC1 | -1
93 | CCc1nc(C)cn1Cc1coc(-c2cccc(OC)c2)n1 | -9
94 | Cc1ccccc1-c1nc(CN(C)C2CCCCC2)co1 | 10
95 | COc1cccc(-c2nc(CN3CCN(c4ccccc4)CC3)co2)c1 | 15
96 | CCN(CCC#N)Cc1coc(-c2cc(OC)c(OC)c(OC)c2)n1 | -11
97 | Cc1cc(Oc2ccc(/C(=N/O)NCc3cc(F)cc(F)c3)cn2)cc(C(C)C)c1 | 17
98 | O/N=C(\NCc1ccccc1)c1cccnc1Oc1cc(Cl)ccc1Cl | 100
99 | CCCCCCC(C)NCc1coc(-c2ccc(OC)cc2)n1 (stereo unspecified) | 65
100 | Cc1ccc(/C(=N/O)N2CCC3CCCCC3C2)c(Oc2cccc(F)c2)n1 (stereo unspecified) | 16
101 | CCCCN(Cc1coc(-c2ccccc2Cl)n1)c1ccccc1 | 10
